From PubChem BioAssay (Tox21)
Inconclusive results are not listed. Entries that show only a call come without a potency. Active and inactive are the calls of the source. Unless noted, calls follow the shape of the dose curve; as a rule, active = well fitted curve in the direction sought with a large enough effect in the repeat runs; inconclusive = weak or mixed curves; inactive = no such curve, though single readings can be large; an effect the other way counts as inactive or inconclusive.

Legend:
[1] = qHTS assay to identify aromatase inhibitors - cell viability counter screen (AID 743084);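 also: cells stimulated with testosterone during compound exposure; nearly all actives have a fitted effect of over 55% in size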; also: potency is read from the fitted curve at half-maximal effect
[2] = molecular target: Aryl hydrocarbon receptor (Homo sapiens) (UniProt P35869); experiment: qHTS assay to identify small molecule that activate the aryl hydrocarbon receptor (AhR) signaling pathway (AID 743085);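 also: HG2L7.5c1 human HepG2 liver cells with stably integrated DRE-driven firefly reporter; series mostly up to about 70 µM; nearly all actives have a fitted effect of over 15% in size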
Sequence of Aryl hydrocarbon receptor (Homo sapiens) (P35869 whole entry, looked up): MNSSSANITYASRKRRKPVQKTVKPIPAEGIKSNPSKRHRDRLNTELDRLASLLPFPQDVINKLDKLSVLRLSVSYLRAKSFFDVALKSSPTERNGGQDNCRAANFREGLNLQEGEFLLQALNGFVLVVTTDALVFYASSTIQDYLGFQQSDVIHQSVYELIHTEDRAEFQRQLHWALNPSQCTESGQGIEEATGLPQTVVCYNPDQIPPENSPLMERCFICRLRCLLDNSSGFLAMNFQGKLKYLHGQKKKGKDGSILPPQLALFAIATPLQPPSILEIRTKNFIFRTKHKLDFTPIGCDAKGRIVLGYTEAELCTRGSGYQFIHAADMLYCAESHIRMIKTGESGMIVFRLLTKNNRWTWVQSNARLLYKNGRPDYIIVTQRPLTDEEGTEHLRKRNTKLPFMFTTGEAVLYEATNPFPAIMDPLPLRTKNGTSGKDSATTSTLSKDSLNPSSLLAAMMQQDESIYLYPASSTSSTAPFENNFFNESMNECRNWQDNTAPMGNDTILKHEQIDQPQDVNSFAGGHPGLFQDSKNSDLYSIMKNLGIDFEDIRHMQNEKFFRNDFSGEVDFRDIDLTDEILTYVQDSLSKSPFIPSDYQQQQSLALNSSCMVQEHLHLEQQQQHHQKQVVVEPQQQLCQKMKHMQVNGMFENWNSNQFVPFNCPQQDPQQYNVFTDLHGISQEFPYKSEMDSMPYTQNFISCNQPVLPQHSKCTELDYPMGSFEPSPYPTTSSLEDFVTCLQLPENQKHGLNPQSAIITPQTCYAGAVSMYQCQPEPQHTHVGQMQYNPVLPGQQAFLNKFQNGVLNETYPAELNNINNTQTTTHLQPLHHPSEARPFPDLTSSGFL
Summary of the method: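 24 h compound exposure, 37C, HepG2-derived HG2L7.5c1 cells with DRE-responsive luciferase. Readouts: fluorescence viability, then luminescence at room temperature after 30 min.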

[3] = molecular target: Peroxisome proliferator-activated receptor gamma (Homo sapiens) (UniProt P37231); experiment: qHTS assay to identify small molecule antagonists of the peroxisome proliferator-activated receptor gamma (PPARg) signaling pathway (AID 743191; calls by dose curve; also: series mostly up to about 63 µM; nearly all actives have a fitted effect of over 30% in size)
Sequence of Peroxisome proliferator-activated receptor gamma (Homo sapiens) (P37231 whole entry, looked up): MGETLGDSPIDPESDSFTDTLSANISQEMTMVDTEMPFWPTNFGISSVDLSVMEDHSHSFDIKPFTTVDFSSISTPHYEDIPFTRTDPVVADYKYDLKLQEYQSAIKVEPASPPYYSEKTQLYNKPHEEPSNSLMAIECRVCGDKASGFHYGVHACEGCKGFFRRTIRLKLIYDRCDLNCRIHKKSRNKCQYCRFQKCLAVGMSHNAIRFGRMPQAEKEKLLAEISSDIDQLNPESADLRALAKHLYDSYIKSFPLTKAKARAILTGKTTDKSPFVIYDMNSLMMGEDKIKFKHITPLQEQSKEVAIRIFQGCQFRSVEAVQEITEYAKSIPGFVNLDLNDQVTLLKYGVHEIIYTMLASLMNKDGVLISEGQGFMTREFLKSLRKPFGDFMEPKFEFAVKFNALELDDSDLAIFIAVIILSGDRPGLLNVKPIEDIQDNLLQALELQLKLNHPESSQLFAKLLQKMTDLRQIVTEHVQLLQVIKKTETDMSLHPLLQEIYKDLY
Summary of the method: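 Beta-lactamase reporter under UAS control in HEK293H PPARg-bla cells; compound treatment 17 h at 37C. Read-out: fluorescence intensity after 1 h room-temperature incubation with LiveBLAzer B/G FRET substrate.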

[4] = qHTS assay to identify small molecule antagonists of the peroxisome proliferator-activated receptor gamma (PPARg) signaling pathway - cell viability counter screen (AID 743194); also: nearly all actives have a fitted effect of over 55% in size; also: potency is read from the fitted curve at half-maximal effect
Summary of the method: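 Viability was measured as CellTiter-Glo luminescence in GeneBLAzer PPARg UAS-bla HEK293H cells. These cells had been exposed 17 h at 37 C to compounds together with rosiglitazone at 50 nM final, with the beta-lactamase readout taken in the same wells.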

[5] = qHTS assay for small molecule agonists of the antioxidant response element (ARE) signaling pathway - cell viability counter screen (AID 743203; calls by dose curve; also: nearly all actives have a fitted effect of over 55% in size; also: potency is read from the fitted curve at half-maximal effect)
Summary of the method: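 Compounds in DMSO were pinned onto ARE-bla HepG2 cells plated 5 hrs earlier at 2,000 cells/well. Sixteen hours later at 37C/5% CO2, CellTiter-Glo was added and luminescence measured after 30 min at room temperature.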

[6] = qHTS assay for small molecule activators of the heat shock response signaling pathway - cell viability counter screen (AID 743209); also: nearly all actives have a fitted effect of over 50% in size
Summary of the method: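 Counter screen for cytotoxicity in HeLa HSE-bla reporter cells. Treatment was 5 h at 37 C; viability was detected by luminescent ATP assay (CellTiter-Glo) in the same wells as the beta-lactamase read.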

[7] = qHTS assay to identify small molecule agonists of the peroxisome proliferator-activated receptor delta (PPARd) signaling pathway - cell viability counter screen (AID 743211); also: nearly all actives have a fitted effect of over 55% in size
Summary of the method: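 Luminescent ATP viability assay (CellTiter-Glo, 30 min RT) in UAS-bla HEK293H cells carrying the PPAR delta reporter construct, 3000 cells/well, after a 17 h compound treatment at 37 C.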

[8] = molecular target: Peroxisome proliferator-activated receptor delta (Homo sapiens) (UniProt Q03181); experiment: qHTS assay to identify small molecule agonists of the peroxisome proliferator-activated receptor delta (PPARd) signaling pathway (AID 743212; calls by dose curve)
Sequence of Peroxisome proliferator-activated receptor delta (Homo sapiens) (Q03181 whole entry, looked up): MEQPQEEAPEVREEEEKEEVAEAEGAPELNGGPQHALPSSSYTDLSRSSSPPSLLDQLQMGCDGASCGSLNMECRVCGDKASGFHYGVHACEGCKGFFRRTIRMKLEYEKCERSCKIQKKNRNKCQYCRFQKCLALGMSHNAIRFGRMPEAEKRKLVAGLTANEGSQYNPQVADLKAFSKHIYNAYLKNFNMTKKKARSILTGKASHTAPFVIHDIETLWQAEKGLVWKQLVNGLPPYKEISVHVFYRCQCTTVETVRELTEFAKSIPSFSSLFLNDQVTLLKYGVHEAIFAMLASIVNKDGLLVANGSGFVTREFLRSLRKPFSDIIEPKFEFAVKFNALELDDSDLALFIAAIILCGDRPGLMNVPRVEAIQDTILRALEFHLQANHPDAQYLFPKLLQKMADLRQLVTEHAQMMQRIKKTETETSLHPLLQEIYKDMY
Summary of the method: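 HEK293H PPARd-bla cells; 5 h preincubation 37 C/5% CO2; compound (DMSO) 37 C; LiveBLAzer B/G FRET substrate 2 h RT; fluorescence intensity.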

[9] = qHTS assay to identify small molecule antagonists of the peroxisome proliferator-activated receptor delta (PPARd) signaling pathway - cell viability counter screen (AID 743213); also: nearly all actives have a fitted effect of over 50% in size
Summary of the method: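 HEK293H PPARd UAS-bla cells, 5 h pre-incubation, compound + L165041 300 nM final, 17 h 37 C; B/G FRET substrate 2 h RT; then CellTiter-Glo 30 min RT, luminescence.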

[10] = qHTS assay to identify small molecule agonists of the farnesoid-X-receptor (FXR) signaling pathway - cell viability counter screen (AID 743218); also: nearly all actives have a fitted effect of over 45% in size; also: potency is read from the fitted curve at half-maximal effect
Summary of the method: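 After 16 h at 37 C with test compounds, FXR-bla HEK 293T cells were given LiveBLAzer B/G substrate for 2 h at RT and then CellTiter-Glo; luminescence was taken after 30 min.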

[11] = qHTS assay to identify small molecule antagonists of the farnesoid-X-receptor (FXR) signaling pathway - cell viability counter screen (AID 743221; active = well fitted cell-killing curve with a large enough effect in the repeat runs, not every such curve was filed as active; also: nearly all actives have a fitted effect of over 50% in size; also: potency is read from the fitted curve at half-maximal effect)
Summary of the method: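 In GeneBLAzer FXR-UAS-bla HEK 293T cells stimulated with 50 uM chenodeoxycholic acid (final), compounds acted for 16 h at 37 C. Viability was assessed afterwards by CellTiter-Glo luminescence.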

[12] = molecular target: Vitamin D3 receptor (Homo sapiens) (UniProt P11473); experiment: qHTS assay to identify small molecule agonists of the vitamin D receptor (VDR) signaling pathway (AID 743222; calls by dose curve)
Sequence of Vitamin D3 receptor (Homo sapiens) (P11473 whole entry, looked up): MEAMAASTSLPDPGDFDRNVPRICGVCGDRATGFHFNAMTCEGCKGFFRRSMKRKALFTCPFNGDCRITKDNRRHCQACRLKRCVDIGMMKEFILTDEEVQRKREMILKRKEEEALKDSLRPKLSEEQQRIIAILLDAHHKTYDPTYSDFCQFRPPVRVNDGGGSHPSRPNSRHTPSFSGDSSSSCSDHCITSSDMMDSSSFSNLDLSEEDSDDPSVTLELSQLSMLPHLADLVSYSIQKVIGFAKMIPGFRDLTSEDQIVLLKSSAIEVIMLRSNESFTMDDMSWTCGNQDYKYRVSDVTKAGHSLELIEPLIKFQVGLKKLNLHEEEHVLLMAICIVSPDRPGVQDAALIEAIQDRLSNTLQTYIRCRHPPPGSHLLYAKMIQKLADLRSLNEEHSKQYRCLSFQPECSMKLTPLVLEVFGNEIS
Summary of the method: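 VDR-bla cells were seeded, left 4 h, treated with compounds in DMSO for 16 h, incubated 2 h at RT with B/G FRET substrate, and read for fluorescence.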

[13] = molecular target: Vitamin D3 receptor (Homo sapiens) (UniProt P11473); experiment: qHTS assay to identify small molecule antagonists of the vitamin D receptor (VDR) signaling pathway (AID 743223; active = well fitted inhibition curve with a large enough effect in the signal ratio in the repeat runs, not every such curve was filed as active; the % refers to the signal ratio; also: potency is read from the fitted curve at half-maximal effect)
Summary of the method: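 Agonist 1alpha,25-dihydroxyvitamin D3 (3 nM in well) was added with each compound to VDR-bla cells preincubated 4 h. Cells stood 16 h at 37C, then FRET substrate 2 h at room temperature; fluorescence intensity recorded.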

[14] = qHTS assay to identify small molecule that activate the aryl hydrocarbon receptor (AhR) signaling pathway - cell viability counter screen (AID 743086);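 also: HepG2 liver cells carrying the AhR DRE luciferase reporter; series mostly up to about 70 µM; nearly all actives have a fitted effect of over 45% in size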
Summary of the method: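 Cytotoxicity counter screen: CellTiter-Fluor signal (30 min, 37 C) in 4000 HepG2 cells/well carrying the DRE-luciferase reporter, following 24 h compound exposure at 37 C.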

[15] = molecular target: Peroxisome proliferator-activated receptor gamma (Homo sapiens) (UniProt P37231); experiment: qHTS assay to identify small molecule agonists of the peroxisome proliferator-activated receptor gamma (PPARg) signaling pathway (AID 743094; active = well fitted activation curve with a large enough effect in the signal ratio in the repeat runs, not every such curve was filed as active; the % refers to the signal ratio)
Summary of the method: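 Following 5 h plating at 37C, PPARg-bla HEK293H cells receive compound or DMSO for 17 h; fluorescence intensity is recorded after LiveBLAzer B/G loading for 1 h at room temperature.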

[16] = qHTS assay for small molecule agonists of the antioxidant response element (ARE) signaling pathway (AID 743202; active = well fitted activation curve with a large enough effect in the signal ratio in the repeat runs, not every such curve was filed as active; the % refers to the signal ratio)
Summary of the method: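 Quantitative high-throughput format in HepG2 cells bearing an integrated ARE-beta-lactamase reporter. Compound exposure lasted 16 h at 37 C, and fluorescence was read 2 h after adding LiveBLAzer B/G substrate at room temperature.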

[17] = qHTS assay for small molecule activators of the heat shock response signaling pathway (AID 743210; active = well fitted activation curve with a large enough effect in the signal ratio in the repeat runs, with a control signal flat, not every such curve was filed as active; the % refers to the signal ratio;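 also: HeLa cells with beta-lactamase reporter driven by heat shock elements; series mostly up to about 63 µM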)
Summary of the method: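 HeLa HSE-bla cells, overnight plating; cpd in DMSO 5 h, 37 C; LiveBLAzer B/G FRET substrate 2.5 h RT; fluorescence intensity read.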

[18] = molecular target: Peroxisome proliferator-activated receptor delta (Homo sapiens) (UniProt Q03181); experiment: qHTS assay to identify small molecule antagonists of the peroxisome proliferator-activated receptor delta (PPARd) signaling pathway (AID 743215; active = well fitted inhibition curve with a large enough effect in the signal ratio in the repeat runs, not every such curve was filed as active; the % refers to the signal ratio;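 also: cells stimulated with agonist L165041 at 300 nM final during compound exposure; series mostly up to about 62 µM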)
Summary of the method: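 With L165041 present at 300 nM final, compounds were incubated 17 h at 37 C on PPARd UAS-bla HEK293H cells. A FRET-based beta-lactamase substrate was then applied for 2 h at room temperature and fluorescence intensity recorded.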

[19] = molecular target: Bile acid receptor (Homo sapiens) (UniProt Q96RI1); experiment: qHTS assay to identify small molecule antagonists of the farnesoid-X-receptor (FXR) signaling pathway (AID 743217; active = well fitted inhibition curve with a large enough effect in the signal ratio in the repeat runs, not every such curve was filed as active; the % refers to the signal ratio)
Sequence of Bile acid receptor (Homo sapiens) (Q96RI1 whole entry, looked up): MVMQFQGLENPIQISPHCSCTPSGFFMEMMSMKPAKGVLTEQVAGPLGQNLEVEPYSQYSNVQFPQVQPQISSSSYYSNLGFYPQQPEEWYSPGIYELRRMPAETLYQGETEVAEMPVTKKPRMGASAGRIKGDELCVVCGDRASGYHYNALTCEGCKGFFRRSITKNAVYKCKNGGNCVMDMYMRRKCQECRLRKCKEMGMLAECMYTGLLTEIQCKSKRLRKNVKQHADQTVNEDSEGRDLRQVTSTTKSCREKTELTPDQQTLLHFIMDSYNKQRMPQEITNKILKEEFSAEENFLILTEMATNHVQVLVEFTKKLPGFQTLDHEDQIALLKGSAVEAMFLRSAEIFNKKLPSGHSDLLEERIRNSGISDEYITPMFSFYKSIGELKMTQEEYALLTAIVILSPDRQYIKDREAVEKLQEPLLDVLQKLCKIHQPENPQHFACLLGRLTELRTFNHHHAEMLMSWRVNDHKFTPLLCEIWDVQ
Summary of the method: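 In this cell-based antagonist screen, inhibition of CDCA-driven (50 uM final) UAS-beta-lactamase expression in HEK 293T cells was measured by FRET fluorescence following 16 h compound exposure at 37 °C.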

[20] = molecular target: Bile acid receptor (Homo sapiens) (UniProt Q96RI1); experiment: qHTS assay to identify small molecule agonists of the farnesoid-X-receptor (FXR) signaling pathway (AID 743220; active = well fitted activation curve with a large enough effect in the signal ratio in the repeat runs, not every such curve was filed as active; the % refers to the signal ratio)
Summary of the method: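 Beta-lactamase reporter under UAS control in GeneBLAzer FXR HEK 293T cells (5000/well) measured with LiveBLAzer FRET substrate after 2 h at room temperature. Compound exposure lasted 16 h at 37C.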

| SMILES | Potency [1] | Potency [2] | Potency [3] | Potency [4] | Potency [5] | Potency [6] | Potency [7] | outcome [8] | Potency [9] | Potency [10] | Potency [11] | outcome [12] | Potency [13] | Potency [14] | Potency [15] | Potency [16] | outcome [17] | outcome [18] | outcome [19] | outcome [20] |
| --- | --- | --- | --- | --- | --- | --- | --- | --- | --- | --- | --- | --- | --- | --- | --- | --- | --- | --- | --- | --- |
| Oc1ccc(C(O)CNCCCCCCNCC(O)c2ccc(O)c(O)c2)cc1O (configuration not stated) | 21.1 µM (active) | inactive | inactive | inactive | inactive | inactive | inactive | inactive | inactive | inactive | inactive | inactive | inactive |  |  |  |  |  |  |  |
| Cc1ccc(C(N)=O)cc1N | inactive |  |  | inactive | inactive | inactive | inactive | inactive | inactive | inactive | inactive | inactive | inactive | inactive | inactive | inactive | inactive | inactive |  |  |
| CCN(CC)CCOc1ccc2c(c1)C(=O)c1cc(OCCN(CC)CC)ccc1-2 | inactive | inactive | inactive | 29.8 µM (active) | inactive | inactive |  | inactive |  | 21.1 µM (active) | 26.6 µM (active) | inactive | 21.3 µM (active) |  | inactive |  | inactive |  |  |  |
| CCCCCCCCN(C)C | inactive |  | inactive |  | inactive | inactive | inactive |  | inactive | inactive | inactive | inactive |  | inactive | inactive | inactive |  |  |  |  |
| c1ccc(OCc2ccc(CCCN3CCOCC3)cc2)cc1 | inactive |  | inactive | inactive | inactive | inactive | inactive | inactive | inactive | inactive | inactive | inactive | inactive | inactive | inactive |  | inactive | inactive |  |  |
| CC(C(=O)O)c1ccc(C(=O)c2ccccc2)s1 (configuration not stated) | inactive |  | inactive | inactive | inactive | inactive | inactive |  | inactive | inactive | inactive | inactive | inactive | inactive |  | inactive | inactive | inactive | inactive | inactive |
| CCCc1ccccc1 | inactive |  | inactive | inactive | inactive | inactive | inactive | inactive | inactive | inactive | inactive | inactive | inactive | inactive |  |  | inactive | inactive |  |  |
| O=C(NS(=O)(=O)/C=C/c1cccs1)c1ccc(F)cc1Br | inactive |  | inactive | inactive | inactive | inactive | inactive | inactive | inactive | inactive | inactive | inactive | inactive | inactive |  |  | inactive |  | inactive | inactive |
| CCC(=O)OC(C)(C)C1CC=C(C)CC1 (configuration not stated) | inactive |  | inactive | inactive |  | inactive | inactive | inactive | inactive |  | inactive |  |  | inactive | inactive |  | inactive | inactive | inactive | inactive |
| CCCCCCc1ccc(N)cc1 | inactive | inactive |  | inactive |  | inactive | inactive |  | inactive |  | inactive | inactive | inactive | inactive |  |  | inactive | inactive |  |  |
| O=C(c1ccc(O)cc1)c1ccc(O)cc1 | inactive |  | inactive | inactive |  | inactive | inactive | inactive |  |  | inactive | inactive |  | inactive | inactive | inactive | inactive |  |  |  |
| CC1=CC(=O)/C(=C(/C)O)C(=O)O1 | inactive |  |  | inactive | inactive | inactive | inactive | inactive | inactive | inactive | inactive | inactive |  | inactive | inactive | inactive | inactive |  | inactive | inactive |
| CN1CCC(=C2c3ccccc3C=Cc3ccccc32)CC1 | inactive | inactive |  |  | inactive | inactive |  |  |  |  | inactive | inactive | inactive | inactive |  | inactive | inactive |  |  | inactive |
| CN1CCN(C2=Nc3cc(Cl)ccc3Nc3ccccc32)CC1 | inactive | inactive |  | inactive | inactive | inactive |  |  |  | inactive |  |  |  |  |  |  | inactive |  | inactive | inactive |
| CCCOc1ccc2nc(NC(=O)OC)[nH]c2c1 | inactive |  | inactive | inactive | inactive | inactive | inactive | inactive | inactive | inactive |  | inactive |  | inactive |  |  | inactive |  |  |  |
| Nc1nc(N)c2nc(CNc3ccc(C(=O)N[C@@H](CCC(=O)O)C(=O)O)cc3)cnc2n1 | inactive | inactive |  |  | 0.0051 µM (active) | inactive |  |  |  |  |  |  |  | inactive |  |  |  |  |  |  |
| Cc1cccc(Oc2ccccc2)c1 | inactive |  | inactive | inactive | inactive | inactive | inactive | inactive | inactive |  | inactive | inactive | inactive | inactive | inactive | inactive | inactive | inactive |  |  |
| CCOC(=O)C1=C(C)NC(C)=C(C(=O)OC)C1c1cccc([N+](=O)[O-])c1 (configuration not stated) | inactive |  |  | inactive | inactive | inactive | inactive | inactive | inactive | inactive | inactive | inactive | inactive | inactive | inactive | inactive | inactive | inactive |  |  |
| CN(C)C/C=C(/c1ccc(Br)cc1)c1cccnc1 | inactive | inactive | inactive | inactive | inactive | inactive |  |  | inactive | inactive |  | inactive | inactive |  | inactive | inactive |  |  |  |  |
| C1CCC2OC2C1 (configuration not stated) | inactive |  | inactive |  | inactive | inactive | inactive | inactive | inactive | inactive |  | inactive | inactive | inactive | inactive |  | inactive | inactive |  |  |
